Test results as given in PubChem BioAssay (EPA / NIEHS).
Results filed as inconclusive are left out. Activity calls are given as the source filed them. Rule for the calls, unless noted: active = hit-call score of the fitted dose curve at least 0.9, where 1 is the maximum; inactive = score below 0.9.

Tests used:
[1] = TAMU_PeakParms_SingleDonor1434_QT: Texas A&M University (TAMU) 1.5-hr Human Induced Pluripotent Stem Cell (iPSC)-derived Cardiomyocytes Calcium (Ca+2) Flux Assay for Cardiotoxicity: QT (decay-rise ratio) (AID 2284235; active = hit-call score of the fitted dose curve at least 0.9, where 1 is the maximum)
Method in brief: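 iPSC-derived cardiomyocytes (single donor 1434) dosed at 0.2, 1, 10, 100 uM final in 0.5% DMSO, 90 min at 37C. Ca2+ flux fluorescence decay/rise ratio; EC05 (5% increase versus DMSO) as POD, excluding beat-arrest and severe-notch data.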

[2] = read-out: Collagen I, COL1A1 (gene 1277); experiment: BSK_MyoF_CollagenI: BioMAP Diversity Plus: MyoF Assay for Collagen I Biomarker Activity (AID 2284238); conditions: primary human lung fibroblasts
Method in brief: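 ELISA readout of Collagen I after 24 h chemical treatment of primary human lung fibroblast cultures; gain of signal scored relative to DMSO vehicle baseline.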

[3] = read-out: Collagen III, COL3A1 (gene 1281); experiment: BSK_MyoF_CollagenIII: BioMAP Diversity Plus: MyoF Assay for Collagen III Biomarker Activity (AID 2284239); conditions: primary human lung fibroblasts
Method in brief: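 Lung fibroblast culture; 24 h compound exposure; collagen III by ELISA; gain-of-signal fit vs DMSO baseline.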

[4] = read-out: Interleukin 17F (IL17F), IL17F (gene 112744); experiment: BSK_BT_xIL17F: BioMAP Diversity Plus: BT Assay for Interleukin 17F (IL17F) Biomarker Activity (AID 2284243); conditions: primary human B cells with PBMC
Method in brief: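 Secreted IL-17F, read on LumineX xMAP beads, was taken as the endpoint. Cultures combined human B cells and peripheral blood mononuclear cells, sampled 24 hours after dosing, with DMSO serving as negative control.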

[5] = read-out: Actin alpha 1 (ACTA1), ACTA1 (gene 58); experiment: BSK_MyoF_ACTA1: BioMAP Diversity Plus: MyoF Assay for Actin alpha 1 (ACTA1) Biomarker Activity (AID 2284244); conditions: primary human lung fibroblasts
Method in brief: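 Measured by ELISA: alpha-smooth muscle actin in human primary lung fibroblasts 24 h after dosing, with DMSO as baseline and upward signal change as the fitted direction.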

Row | SMILES | outcome [1] | AC50 [2] | AC50 [3] | AC50 [4] | AC50 [5]
1 | O=C1C2CC=CCC2C(=O)N1SC(Cl)(Cl)Cl (stereo not given) | inactive |  |  |  | 
2 | COCC(C)N(C(=O)CCl)c1c(C)csc1C (stereo not given) |  | 17.3 µM (active) | 26.2 µM (active) | 23.8 µM (active) | 30.9 µM (active)
